Compounds with a hit are over-represented: about 6.4% of the library has one in this group of screens.
RORg inh: qHTS for inhibitors of ROR gamma transcriptional activity; Drosophila S2 Gal4-RORgamma UAS-luciferase reporter, 20 h; Potency, µM (series often up to 53.6 µM), without a hit: at the top dose activity change, negative = inhibition, hits mostly inhibitors; 5.4% of 310,000 active; AID 2551, 2010; note: nearly all actives have a fitted effect of over 60% in size
Target sequence (P51450 whole entry, looked up, the tested form may be a part): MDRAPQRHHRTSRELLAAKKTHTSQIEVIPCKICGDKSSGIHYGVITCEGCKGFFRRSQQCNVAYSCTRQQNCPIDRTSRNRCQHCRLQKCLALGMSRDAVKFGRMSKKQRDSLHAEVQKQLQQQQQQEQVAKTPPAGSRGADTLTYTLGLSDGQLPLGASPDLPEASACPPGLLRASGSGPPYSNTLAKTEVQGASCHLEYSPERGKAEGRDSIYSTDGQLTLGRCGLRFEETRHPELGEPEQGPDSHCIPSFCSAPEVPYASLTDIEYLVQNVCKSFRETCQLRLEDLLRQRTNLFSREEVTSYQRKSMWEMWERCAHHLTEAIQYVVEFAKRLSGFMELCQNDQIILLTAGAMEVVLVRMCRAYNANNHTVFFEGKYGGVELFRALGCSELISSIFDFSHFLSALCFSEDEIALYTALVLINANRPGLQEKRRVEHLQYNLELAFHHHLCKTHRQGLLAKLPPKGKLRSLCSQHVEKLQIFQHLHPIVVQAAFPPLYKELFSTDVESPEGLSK
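Compounds are pin-transferred onto Drosophila Schneider cells expressing a copper-inducible Gal4–ROR gamma transactivation domain fusion. After 1 hr, copper sulfate is added to 700 uM final; luciferase is read 20 hr later.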
Luc counter: Counterscreen for Luciferase (Kinase-Glo TM) Inhibition. AID 1379, 2008. Potency, µM (titrated, usually from 38.3 µM), without a hit: top-dose activity change, negative = inhibition, actives largely listed as inhibitors. Kinase-Glo luciferase, ATP luminescence, 8 min. Luciferin 4-monooxygenase (Photuris pensylvanica), Q27757. 0.28% of 200,000 active; note: nearly all actives have a fitted effect of over 60% in size
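Compound is pinned into ATP-containing buffer (10 uM ATP, imidazole pH 7.2, 7 mM MgCl2). Kinase-Glo luciferase reagent is then added. Light output is recorded following an 8-min room-temperature incubation.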
Gal4-VP16 FLuc: VP16 counterscreen qHTS for inhibitors of ROR gamma transcriptional activity; Potency, µM (highest dose often 53.6 µM), for the others: at the highest dose activity, negative = inhibition, most hits filed as inhibitors; Drosophila S2 Gal4-VP16 UAS-luciferase, luminescence, 20 h; 3.5% of 310,000 active;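 note: Gal4-VP16 expression switched on by copper sulfate through the metallothionein promoter; nearly all actives have a fitted effect of over 50% in size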
Starred values were filed as active, the others as inactive; ? = inconclusive; · = no result given; [ ] = another dose, or the depositor's remark. Calls come from the whole dose curve; as a rule, active = well fitted curve in the direction sought with a large enough effect; inconclusive = small, poorly fitted or top-dose-only effect, or another doubt; inactive = no such curve, though single readings can be large; an effect the other way counts as inactive or inconclusive. % is set by controls: 0 for no effect and ±100 for the full control effect; potency is the fitted concentration of half-maximal effect.

SMILES	RORg inh	Luc counter	Gal4-VP16 FLuc
O=C(NCc1ccc2c(c1)OCO2)c1ccc2c(c1)OCO2	23.9%	·	-3.1%
COc1ccc(NC(=O)COc2ccccc2)cc1Cl	-6.6%[1.91 µM]	·	-3.5%
COc1ccc(/C=N/Nc2nc(Nc3ccccc3)nc(N3CCCC3)n2)cc1	2.82µM*	0.3%	-5.7%
COc1ccc(OC)c(NC(=O)CSc2nnc(CNC(=O)c3cccs3)o2)c1	-21.7%	·	1.3%
NC(=O)COc1ccc(C(=O)/C=C2/C(=O)Nc3ccccc32)cc1	7.94µM*	·	?
COc1ccc2c(c1)C=C([C@@H]1C[C@H]3CN(c4ccccc4)C(=O)[C@]34CCCN14)CO2	7.4%	-0.9%	-3.3%
CCNC(=O)Nc1ccc(-n2nc(C)c(C(=O)OCC)c2C)nc1	7.1%	-6.9%	6.5%
CCOc1ccc(NC(=O)N(c2ccccc2)c2ccccc2)cc1	5.1%	·	-11.4%
On1c2c(c3c4nonc4ccc31)CCCC2	?	0.2%	22.4µM*
Cn1c(=O)c2c(nc(CN3CCN(C(c4ccccc4)c4ccccc4)CC3)n2CCCO)n(C)c1=O	?	·	-3.6%
COc1ccc(C)cc1NC(=O)C1CCC(CNc2c(N3CCOCC3)c(=O)c2=O)CC1 (centres undefined)	-32.0%	-1.0%	-0.4%
COC(=O)c1ccccc1NC(=S)NC(=O)C1CC1	12.6µM*	7.5%	-20.0%
Cc1[nH]c2ccccc2c1C(=O)C(=O)NCc1ccco1	-24.7%	0.9%	-3.6%[10 µM]
Nc1[nH]n(-c2ccccc2)c(=O)c1N=Nc1ccc2ncsc2c1	16.8%	·	2.3%
OCC[C@@H]1C[C@H](O)[C@@H](O)[C@]2(Cc3ccccc3CCO2)O1	-27.4%	·	4.7%
CC1CCN(Cc2nnnn2-c2cccc([N+](=O)[O-])c2)CC1	?	2.7%	?
CCCCc1nnc(NC(=O)C2=COCCO2)s1	?	·	-10.0%
COc1cc(C(=O)OCC(=O)Nc2ccc(SC(F)F)cc2)cc(OC)c1OC	?	0.8%	1µM*
O=C(NC(=S)Nc1nc2c(s1)CCCC2)c1ccc(C(=O)c2ccccc2)cc1	?	-1.1%	?
CCc1c(C)sc(NC(=O)c2cc(CC(C)C)on2)c1C#N	-12.7%	17.2%	0.8%
COc1ccc(/C=N/Nc2nncc3ccccc23)c(OC)c1	4.47µM*	-5.5%	22.4µM*
S=c1[nH]cc(-c2ccccc2)n1-c1ccccc1	3.55µM*	1.0%	3.98µM*
COC(=O)[C@@H]1C(c2c(OC)cc(OC)cc2OC)=NO[C@H]1C(=O)OC	-1.8%	8.1%	8.8%
C/C(=N\NC(=O)c1cc(C2CC2)nc2ccccc12)c1ccc(C)s1	-30.0%	0.9%	-2.8%
CCN(C(=O)c1ccc(NC(C)=O)cc1)c1ccccc1C	23.3%	2.1%	-3.7%
SMILES	RORg inh	Luc counter	Gal4-VP16 FLuc
CC(c1ccccc1F)n1cc(C(=O)NCc2ccncc2)nn1 (centres undefined)	2.82µM*	-3.5%	5.4%
CCOc1ccc2nc(NC(=O)c3cnccn3)sc2c1	1.58µM*	·	?
Cc1ccc(-c2nc3cc(N)ccc3o2)cc1	?	-10.3%	?
COc1cc2[nH]c(=S)nc(NCc3ccccc3)c2cc1OC	7.08µM*	·	?
O=C1Cc2ccccc2C(c2ccc(Cl)cc2)N1 (centres undefined)	1.5%	·	3.3%
COc1ccc2cc(CN(Cc3ccco3)Cc3nnnn3C3CCCCC3)c(=O)[nH]c2c1	26.3%	0.8%	-8.2%
CC(=O)c1cccc(NC(=O)N2CCCCCC2)c1	23.1%	·	-4.0%
CCn1c(-c2cc3c(C(F)(F)F)nn(C)c3s2)n[nH]c1=S	?	-1.1%	-8.0%
Oc1ccc(/C=N/n2c(COc3ccccc3)n[nH]c2=S)cc1O	-27.6%	·	-4.1%
Oc1ccc(Br)cc1/C=N/n1c(C2CCCCC2)n[nH]c1=S	-38.6%	·	?
CCS(=O)(=O)c1ncc(Cl)c(C(=O)Nc2ccc(S(=O)(=O)N3CCCC(C)C3)cc2)n1 (centres undefined)	?	·	3.55µM*
O/N=C1\CCCc2c1nc(-c1ccccc1F)n2O	-1.4%	·	-3.3%
NC(=O)c1ccc([N+](=O)[O-])cc1Cl	-11.3%	-1.6%	-1.8%
CCc1nnc(NC(=O)CSc2ncc(-c3ccccc3)n2CC)s1	11.2µM*	-0.4%	?
Cc1cc(/C=N/NC(N)=S)c(C)n1-c1ccc(Br)cc1	0.562µM*	-0.6%	-2.4%[10 µM]
Cc1c(NS(=O)(=O)c2cc(C(=O)NCCN(C)C)ccc2Cl)c(=O)n(-c2ccccc2)n1C	-16.3%	·	-4.3%
N#C/C(=C(/O)c1ccc([N+](=O)[O-])cc1)c1nnc2n1CCCCC2	17.8µM*	4.0%	?
Fc1ccc(NC(=S)Nc2nccs2)cc1	0.316µM*	0.5%	1µM*
COc1cc2c(C=O)c3c4c(cc(OC)c(OC)c4c2cc1OC)CCN3C	-29.0%	-1.4%	-12.0%
O=C1OCCC1Sc1nnc(-c2ccccc2)o1 (centres undefined)	-19.2%	-5.2%	9.4%
CC1=C(C(=O)OC(C)C)C(c2cccs2)C(C(=O)OC(C)C)=C(C)N1	17.2%	-0.4%	-26.6%
COc1ccc(CC(=O)NC(C)c2ccc3ccccc3c2)cc1 (centres undefined)	11.1%	·	4.8%
CCc1nc(SCC(=O)NC2CC2)c2c(C)c(C)sc2n1	?	·	-0.7%
CN(C)CC(CCC(CN(C)C)C(=O)c1ccccc1)C(=O)c1ccccc1 (centres undefined)	7.08µM*	·	10µM*
COc1ccc(C(=O)Sc2nncc3ccccc23)cc1	11.2µM*	3.5%	?
SMILES	RORg inh	Luc counter	Gal4-VP16 FLuc
COc1ccc2cc1Oc1ccc(cc1)C[C@@H]1c3c(cc(OC)c4c3Oc3cc5c(cc3O4)CCN[C@H]5C2)CCN1C	·	-1.4%[7.66 µM]	·
CCCn1nnc(NC(=O)c2ccc(Cl)cc2Cl)n1	20.6%	-15.1%	?
Cc1ccc(-c2cnc(N)n2C)cc1C	20µM*	7.3%	?
CN1/C(=C/C(=O)C2CC2)C(C)(C)c2ccccc21	-5.6%	-0.6%	?
Cc1ccc(C(=O)Nc2cccc(C(=O)N/N=C/c3ccc(O)cc3)c2)cc1	-16.7%	·	?
N#Cc1cccc(Nc2c3c(nc4ccccc24)CCC3)c1	-31.9%	·	0.7%
Cc1cc(Cl)ccc1Nc1ncccc1C(N)=O	?	-1.1%	3.1%
Cc1ccc2oc(-c3cccc(N)c3)nc2c1	11.2µM*	·	?
S=c1[nH]nc(-c2cccnc2)n1/N=C/c1ccc(Br)s1	?	0.0%	?
CCN(CC)S(=O)(=O)c1cc(NC(=O)C(=O)c2c(-c3ccccc3)cc3ccccn23)ccc1C	-20.2%	-0.6%	-2.6%
O=C(c1ccc(Cn2cc(Br)cn2)o1)N1N=C(C(F)F)CC1(O)C(F)F (centres undefined)	11.2µM*	-1.7%	-17.5%
CN1CCN(c2ccc(C(CC(N)=O)NC(=O)c3ccccc3)cc2[N+](=O)[O-])CC1 (centres undefined)	6.2%	·	-3.6%
O=C(Nc1ccc(-c2nc3ccccc3o2)c(O)c1)c1cc(-n2cnnc2)ccc1Cl	8.91µM*	-0.4%	?
O=C1C2CCCN2C(=S)N1c1ccc(Cl)cc1 (centres undefined)	-15.1%	·	-1.4%
Cc1noc(C)c1-c1ccc2ncnc(NCc3ccc(-c4ccccc4)cc3)c2c1	?	·	0.9%

Screening data from PubChem BioAssay.
